# Measured values: PubChem BioAssay AID720706 (Broad Institute, 2013)
# In all, about 350,000 compounds went through this assay and about 5,500 (1.6%) were called active.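 How the source made its calls: active means significant combined selectivity score with lowered wild-type GFP, culture density cut under 30%, mutant RFP and density less affected; inactive means any of these conditions unmet.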 This excerpt belongs to a sample that is enriched for actives.
# Assay: GFP drop in mixed WT/humanized-ribosome E. coli culture – GFP/RFP fluorescence, OD600, single point, bacterial rRNA inhibitor project, primary screen (AID 720706)
# Conditions: E. coli WT GFP vs humanized-ribosome RFP mutants, 24 h; GFP signal change (wild-type ribosome): stronger effect = lower value, DMSO median 0, no signal -100; OD600 change: measured here: OD600 growth, DMSO median 0, no signal -100; RFP signal change: measured here: RFP humanized mutant strains, DMSO median 0, no signal -100, concentration not given here
Structure (SMILES),GFP signal change (wild-type ribosome),OD600 change [%],RFP signal change [%]
C[C@H](NC(=O)[C@H]1N[C@H]2c3ccc(-c4ccc(C(=O)N(C)C)cc4)c(=O)n3C[C@H]2[C@@H]1CO)c1ccccc1,1.87% (inactive),7.26,-1.73
Cc1cc(C)c(C#N)c(Nc2cccc(Br)c2)n1,11.7% (inactive),6.25,3.63
CC(NC(=O)c1ccccc1)C(=O)OCC(=O)Nc1cccc(S(=O)(=O)N2CCCC2)c1 (stereo unspecified),-2.56% (inactive),4.84,-0.0785
CSc1ccc(CNCCN2CCOCC2)cc1,6.43% (inactive),16.1,-0.625
COc1ccc2c3c([nH]c2c1)[C@@H](CO)N(C(=O)CN1CCOCC1)CC31CCN(C)CC1,1.95% (inactive),7.83,0.695
Cc1ccc(S(=O)(=O)CCC(=O)OCc2ccccc2)cc1,0.84% (inactive),1.2,2.56
COc1cccc(-c2cn(CC[C@H]3CC[C@H](NC(=O)CN(C)C)[C@H](CO)O3)nn2)c1,-0.8% (inactive),-2.58,-0.651
COc1cccc(-c2coc3cc4oc(=O)c(CC(=O)O)c(C)c4cc23)c1,-25.9% (inactive),-55.2,-6.38
CC(=O)Nc1ccc(NC(=O)CSc2nnnn2-c2ccccc2F)cc1,4.89% (inactive),2.23,-0.743
COc1ccc(C2CC(c3ccccc3)=NN2C(=O)CSc2nccc(=O)[nH]2)cc1 (stereo unspecified),5.08% (inactive),8.39,-0.959
CNC[C@H]1OCCCC[C@H](C)Oc2ccc(NC(=O)Nc3ccc(C(F)(F)F)cc3)cc2C(=O)N([C@H](C)CO)C[C@@H]1C,-45.6% (inactive),-74.3,-0.5
CCCC#Cc1ccc([C@H]2[C@H]3CN(C(=O)Nc4cc(F)ccc4F)CC(=O)N3[C@H]2CO)cc1,-18.4% (inactive),-50.2,11.1
CCNC(=O)Nc1ccc2c(c1)C(=O)N(C)[C@@H]1CC[C@@H](CC(=O)NCCOC)O[C@@H]1CO2,4.01% (inactive),1.31,-0.262
O=C(NCCCc1ccccc1)C(=O)c1c[nH]c2ccccc12,0.21% (inactive),-1.22,-2.69
COc1ccc(OC)c(NC(=O)CSc2nc(-c3ccccc3)cc(=O)[nH]2)c1,-0.85% (inactive),-0.395,-1.33
COc1ccc(OC)c(CN2CCN(C(=O)CNC(=O)c3cc(C)cc(C)c3)CC2)c1,4.96% (inactive),-6.51,0.577
COc1cc(NC(=S)NCc2ccco2)c(OC)cc1Cl,4.76% (inactive),2.73,1.65
CCN(c1cccc(C)c1)S(=O)(=O)c1ccc(-c2coc(C)n2)cc1,-9.48% (inactive),-35,-6.13
O=C(Nc1cc(F)ccc1F)N1CC(=O)N2[C@H](CO)[C@@H](c3ccc(-c4cccnc4)cc3)[C@@H]2C1,-12% (inactive),-3.71,-3.33

Structure (SMILES),GFP signal change (wild-type ribosome),OD600 change [%],RFP signal change [%]
C[C@@H]1CN(C)C(=O)c2cccc(N(C)C)c2O[C@H]1CN(C)S(C)(=O)=O,0.02% (inactive),-2.43,-4.17
Cc1noc(C)c1NC(=O)N(C)C[C@@H]1Oc2ccc(NC(=O)Nc3ccc(F)cc3)cc2C(=O)N([C@H](C)CO)C[C@@H]1C,1.48% (inactive),1.88,-0.103
CC(C)NC(=O)N(C)C[C@H]1Oc2ccc(N)cc2CC(=O)N(C)C[C@H]1C,1.15% (inactive),1.28,-1.08
CC(=O)C(CC(=O)N1CCCC1)C(=O)Nc1ccc(Cl)cc1 (stereo unspecified),1.69% (inactive),9.42,0.378
COc1ccc(NC(=O)c2cc3nc(-c4ccccc4)cc(C)n3n2)cc1OC,-22% (inactive),-22.4,-6.99
CC(C)C#Cc1ccc([C@H]2[C@@H](CO)N3CCCCN(C(=O)Nc4ccccc4)C[C@H]23)cc1,-26% (inactive),-29.6,1.8
O=C(Nc1ccc(F)cc1)N1CC(=O)N2[C@H](CO)[C@H](c3ccc(C#Cc4ccccc4)cc3)[C@H]2C1,-32.4% (inactive),-57.1,29
O=C(NCc1ccc2c(c1)OCO2)c1sccc1Br,-28% (active),-4.74,4.92
Cn1c(CCN2CCN(c3ccccn3)CC2)nc2cc(NS(=O)(=O)c3ccc(F)cc3)ccc21,-28.9% (active),-17,3.47
COc1ccc2c3c([nH]c2c1)[C@@H](CO)N(C(C)=O)CC31CCN(Cc2ccccc2Cl)CC1,-2.42% (inactive),-9.54,4.49
O=C(Cc1cccs1)N/N=C/c1ccc(OCc2ccccc2)cc1,6.88% (inactive),-2.65,-8.12
COc1cnc(-c2ccccn2)nc1Oc1ccc(C(C)(C)C)cc1,-55.5% (inactive),-80,-19.6
O=C(CCCO)N/N=C/c1cc(Br)ccc1O,-15.6% (active),11.6,1.76
COc1ccc(NC(=O)CN(C)S(=O)(=O)c2ccccc2)cc1OC,-21.4% (active),-15.8,5.68
CC1CCCCC1NC(=O)COC(=O)Cc1ccc(Br)cc1 (stereo unspecified),-12.8% (inactive),-7.61,2.98
O=C(NCCS(=O)(=O)N1CCN(c2ccccc2)CC1)c1ccco1,-1.63% (inactive),-7.54,-1.71
OCCN(Cc1ccccc1)Cc1ccc(Cl)cc1,-23% (active),-9.66,0.44
CNC[C@H]1Oc2ccc(NC(=O)NC(C)C)cc2C(=O)N(C)C[C@@H]1C,4.42% (inactive),7.25,0.095
COc1ccc(Cl)cc1NC(=O)NCC1CCN(Cc2ccccc2F)CC1,-5.44% (inactive),-28.5,37.7
